In PubChem BioAssay (Tox21) one finds Potency and activity change, positive = activation data, which are given here for seven compounds.

A short description of experiment [1]: qHTS assay to identify small molecule agonists of the constitutive androstane receptor (CAR) signaling pathway - cell viability counter screen (AID 1224836). Further: on the % scale 0 is the no-effect control and ±100 the full control effect; nearly all actives have a fitted effect of over 45% in size. A digest of the protocol:
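23 h treatment, 37 C, 5% CO2. Cell line: HepG2 stably expressing hCAR with a CYP2B6-2.2kb construct. Co-treatment: PK11195, 0.75 uM final. Read-out: CellTiter-Fluor fluorescence intensity.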
On the technique in general: qHTS replaces the single test concentration by a dilution series.

Experiment [2] deals with Nuclear receptor subfamily 1 group I member 3 (Homo sapiens) (UniProt Q14994). As to the kind of experiment: qHTS assay to identify small molecule antagonists of the constitutive androstane receptor (CAR) signaling pathway (AID 1224838).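 Further: HepG2 cells stably expressing hCAR with CYP2B6 luciferase reporter stimulated by CITCO; nearly all actives have a fitted effect of over 40% in size.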 Further: potency means the concentration at half of the fitted maximal effect. Put shortly:
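Quantitative HTS in double-stable HepG2-CYP2B6-hCAR cells. After 4 h plating, cells get compound (15 concentrations) and CITCO at 50 nM final, incubate 24 h at 37 C, then ONE-Glo luminescence is read.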

Experiment [3] in a line: qHTS assay to identify small molecule antagonists of the estrogen related receptor signaling pathway with the pleiotropic PPARgamma coactivator (PGC) from Tox21 10K library - cell viability counter screen (AID 1224840; active means well fitted cell-killing curve with a large enough effect in the repeat runs, not every such curve was filed as active; further: nearly all actives have a fitted effect of over 40% in size; further: potency means the concentration at half of the fitted maximal effect). A digest of the protocol: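 Compounds in DMSO, alongside positive and negative controls, were pinned onto PGC/ERR cells (2,000 per well). Exposure lasted 17.5 hours at 37 C, followed by a 30-minute CellTiter-Fluor incubation and fluorescence reading.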

A short description of experiment [4]: qHTS assay to identify small molecule antagonists of the estrogen related receptor signaling pathway with the pleiotropic PPARgamma coactivator (PGC) from Tox21 10K library (AID 1224841; call rule not given here; further: actives are mostly falling curves and most rising ones were filed inactive; nearly all actives have a fitted effect of over 50% in size; further: potency means the concentration at half of the fitted maximal effect). A digest of the protocol:
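Compound exposure ran 18 hours at 37 C in PGC/ERR cells (2,000/well) that had first rested 6 hours in a 37 C/5% CO2 incubator. Luciferase activity was then detected with One-Glo after a 30-minute room-temperature step.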

Experiment [5] in a line: qHTS assay to identify small molecule agonists of the hypoxia (HIF-1) signaling pathway - cell viability counter screen (AID 1224844; calls by dose curve; further: nearly all actives have a fitted effect of over 50% in size; further: potency means the concentration at half of the fitted maximal effect). A digest of the protocol:
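Luminescent ATP content (CellTiter-Glo, 30 min, room temperature) served as the viability measure in HRE-bla ME-180 cells exposed to compounds for 17 hrs in low-serum medium (0.5% dialyzed FBS).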

A short description of experiment [6]: qHTS assay to identify small molecule agonists of H2AX (AID 1224845; active means well fitted activation curve with a large enough effect in the signal ratio in the repeat runs, not every such curve was filed as active; the % refers to the signal ratio; further: potency means the concentration at half of the fitted maximal effect). Put shortly: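 Phospho-H2AX Ser139 measured by HTRF (ex 320 nm; em 665 and 620 nm) after 24 hr antibody incubation. Compounds, 15 concentrations, 0.76% DMSO, were applied to CHO-K1 cells for 3hr at 37C before lysis.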
Experiment [7] in a line: qHTS assay to identify small molecule agonists of the hypoxia (HIF-1) signaling pathway (AID 1224846; active means well fitted activation curve with a large enough effect in the signal ratio in the repeat runs, not every such curve was filed as active; the % refers to the signal ratio; further: on the % scale 0 is the no-effect control and ±100 the full control effect). Put shortly: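 Measured by blue/green FRET after loading CCF4-AM: beta-lactamase expressed from a hypoxia response element in ME-180 cells. Test agents were delivered in DMSO and left 17 hrs; cells had been plated 5 hrs earlier in low-serum (0.5% dialyzed FBS) medium.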

Experiment [8] in a line: qHTS assay to identify small molecule agonists of H2AX - cell viability counter screen (AID 1224847; calls by dose curve; further: nearly all actives have a fitted effect of over 30% in size; further: potency means the concentration at half of the fitted maximal effect). Put shortly: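 Compounds tested at 15 concentrations were incubated 3 hr at 37C with wild-type CHO-K1 cells; cellular ATP-based luminescence (CellTiter-Glo) indicated viability.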
The nature of experiment [9]: qHTS assay to identify small molecule antagonists of the estrogen related receptor (ERR) signaling pathway from Tox21 library (AID 1224848). Further: nearly all actives have a fitted effect of over 50% in size. Further: potency means the concentration at half of the fitted maximal effect. Put shortly: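 Antagonist-mode screen of the Tox21 10K library in an NTP-provided ERR reporter cell line; 18 h compound exposure at 37 C, luminescence measured with ONE-Glo.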
A short description of experiment [10]: qHTS assay to identify small molecule agonists of the estrogen related receptor (ERR) signaling pathway from Tox21 library (AID 1224849; calls by dose curve; further: on the % scale 0 is the no-effect control and ±100 the full control effect; nearly all actives have a fitted effect of over 15% in size). To be noted: ERR reporter cell line, ONE-Glo luciferase, 18 h. A digest of the protocol:
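We plated ERR reporter cells, waited 6 h, added compounds in DMSO by pin tool and incubated them 18 h at 37 C. ONE-Glo was then added and luminescence read after 30 min.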

A short description of experiment [11]: qHTS RealTime-Glo MT Cell Viability Assay in HepG2 cells - 24 hour (AID 1224867). Further: nearly all actives have a fitted effect of over 50% in size. Further: potency means the concentration at half of the fitted maximal effect. A digest of the protocol: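 HepG2 suspension premixed with RealTime-Glo reagents is plated at 600 cells per well and left 5 h at 37 C/5% CO2. Compounds in DMSO then go in, and bioluminescence reflecting viable cell number is recorded over 40 h.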
The nature of experiment [12]: qHTS RealTime-Glo MT Cell Viability Assay in HEK293 cells - 32 hour (AID 1224868). Further: nearly all actives have a fitted effect of over 50% in size. Further: potency means the concentration at half of the fitted maximal effect. A digest of the protocol:
(§1)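 Reads taken at 0, 8, 16, 24, 32 and 40 h from the same wells. HEK293 cells (600/well) carried RealTime-Glo reagents from seeding, with compound added after a 5 h settle at 37 C.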

A short description of experiment [13]: A CellTox Green Cytotoxicity Assay to monitor cytotoxicity in HEK293 cells - 0 hour (AID 1224869). Put shortly:
(§2)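 Each value comes from one timepoint of a single continuous run in which HEK293 cells with CellTox Green were exposed to compound for up to 40 h at 37 C, dye fluorescence rising with cell death.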

Experiment [14] can be described thus: qHTS RealTime-Glo MT Cell Viability Assay in HepG2 cells - 40 hour (AID 1224870). A digest of the protocol:
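Real-time viability: cells seeded at 600 per well together with NanoLuc and cell-permeant prosubstrate, compounds added after 5 h incubation. Luminescence tracked at 0, 8, 16, 24, 32 and 40 h of exposure.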

Experiment [15] is described as follows: A CellTox Green Cytotoxicity Assay to monitor cytotoxicity in HEK293 cells - 40 hour (AID 1224871). Further: nearly all actives have a fitted effect of over 45% in size. Further: potency means the concentration at half of the fitted maximal effect. Put shortly: as §2
Experiment [16] can be described thus: qHTS RealTime-Glo MT Cell Viability Assay in HEK293 cells - 16 hour (AID 1224872). Further: nearly all actives have a fitted effect of over 50% in size. Further: potency means the concentration at half of the fitted maximal effect. A digest of the protocol: as §1
For experiment [17], the target named is Thyrotropin receptor (Homo sapiens) (UniProt P16473). Description: qHTS assay to identify small molecule agonists of the thyroid stimulating hormone receptor (TSHR) signaling pathway (AID 1224843; calls by dose curve; further: nearly all actives have a fitted effect of over 45% in size; further: potency means the concentration at half of the fitted maximal effect; on activation: on the % scale 0 is the no-effect control and ±100 the full control effect). A digest of the protocol: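 Screening of the Tox21 10K collection used HEK293 cells engineered with TSHR at 800 cells per well. After a 30-min room-temperature compound exposure, HTRF cAMP reagents were added and fluorescence recorded 1 h later.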
Chain of Thyrotropin receptor (Homo sapiens) (P16473 whole entry, looked up): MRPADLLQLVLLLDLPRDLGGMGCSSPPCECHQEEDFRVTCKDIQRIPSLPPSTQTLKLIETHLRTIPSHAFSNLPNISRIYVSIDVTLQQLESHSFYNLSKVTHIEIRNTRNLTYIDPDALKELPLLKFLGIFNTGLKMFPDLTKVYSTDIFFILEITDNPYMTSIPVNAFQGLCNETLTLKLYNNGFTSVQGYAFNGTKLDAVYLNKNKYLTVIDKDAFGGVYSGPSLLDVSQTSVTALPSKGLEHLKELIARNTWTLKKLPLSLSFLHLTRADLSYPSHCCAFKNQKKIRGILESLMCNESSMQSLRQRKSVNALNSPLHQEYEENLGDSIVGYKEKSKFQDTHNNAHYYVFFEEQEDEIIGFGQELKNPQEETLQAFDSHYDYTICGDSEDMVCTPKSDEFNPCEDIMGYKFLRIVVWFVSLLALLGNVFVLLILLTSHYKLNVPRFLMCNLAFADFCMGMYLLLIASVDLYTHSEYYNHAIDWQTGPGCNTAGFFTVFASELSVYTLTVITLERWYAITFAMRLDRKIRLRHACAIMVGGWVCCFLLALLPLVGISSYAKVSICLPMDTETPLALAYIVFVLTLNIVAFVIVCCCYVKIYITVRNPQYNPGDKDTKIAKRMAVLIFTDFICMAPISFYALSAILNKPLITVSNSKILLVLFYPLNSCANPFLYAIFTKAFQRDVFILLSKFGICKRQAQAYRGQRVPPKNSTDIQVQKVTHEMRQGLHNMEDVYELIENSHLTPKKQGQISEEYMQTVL

Experiment [18] in a line: qHTS assay to identify small molecule antagonists of the constitutive androstane receptor (CAR) signaling pathway - cell viability counter screen (AID 1224837). Further: potency means the concentration at half of the fitted maximal effect; nearly all actives have a fitted effect of over 45% in size. A digest of the protocol: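 Fluorescence from CellTiter-Fluor served as the viability signal. Human hepatoma HepG2 cells stably bearing hCAR and CYP2B6-2.2kb received compound plus CITCO (50 nM final) for 23 hr.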

Experiment [19] deals with Nuclear receptor subfamily 1 group I member 3 (Homo sapiens) (UniProt Q14994). Description: qHTS assay to identify small molecule agonists of the constitutive androstane receptor (CAR) signaling pathway (AID 1224839).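 Further: HepG2 cells stably carrying human CAR and a CYP2B6 luciferase reporter; on the % scale 0 is the no-effect control and ±100 the full control effect; nearly all actives have a fitted effect of over 15% in size.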 A digest of the protocol: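 Compounds tested at 15 concentrations on HepG2 cells stably harbouring hCAR and CYP2B6-2.2kb reporter constructs, co-treated with PK11195 (0.75 uM final), 24 h at 37 C; luminescent reporter signal quantified.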
Chain of Nuclear receptor subfamily 1 group I member 3 (Homo sapiens) (Q14994 whole entry, looked up): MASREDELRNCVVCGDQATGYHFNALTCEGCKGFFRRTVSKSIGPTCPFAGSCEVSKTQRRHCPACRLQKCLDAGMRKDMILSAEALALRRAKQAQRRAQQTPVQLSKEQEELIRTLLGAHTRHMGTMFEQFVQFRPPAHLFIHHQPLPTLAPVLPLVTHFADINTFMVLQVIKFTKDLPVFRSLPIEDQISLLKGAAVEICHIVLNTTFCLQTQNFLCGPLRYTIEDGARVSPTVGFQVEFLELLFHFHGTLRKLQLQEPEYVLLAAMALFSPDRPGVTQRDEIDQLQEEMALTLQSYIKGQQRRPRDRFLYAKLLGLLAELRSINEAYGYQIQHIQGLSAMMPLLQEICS

Several values for one entry are separate records, joined by “and”; a condition that tells them apart may be missing. Equal values may be shown once. Records with an inconclusive call do not appear. A structure can be active in one record and inactive in another. Activity calls are given as the source filed them. Unless noted, the call rests on the fitted dose curve; in most records, active means well fitted curve in the direction sought with a large enough effect in the repeat runs; inconclusive means weak or mixed curves; inactive means no such curve, though single readings can be large; an effect the other way counts as inactive or inconclusive.

As for `c1cnc2cc3c(cc2n1)C1CNCC3C1`, the Potency entry in experiment [1], in [2], in experiment [3], in [4], in [5] and in [6] was “inactive” throughout. In addition, the Potency result in experiment [7], in [8], in experiment [9], in experiment [11], in experiment [12] and in experiment [13] was “inactive” each time. Moreover, the Potency result in [14], in experiment [15] and in experiment [16] was “inactive” throughout. For the same compound, the activity change, positive = activation in [10] (at 42.5 µM (top of the series)) was 1.11% (inactive).

As to `NNCCc1ccccc1`, the Potency entry in [1], in experiment [2], in experiment [3], in experiment [17], in experiment [5] and in [6] was “inactive” throughout. In addition, the Potency result in experiment [8], in [11], in experiment [12], in experiment [13], in experiment [14] and in [15] was “inactive” each time. Moreover, the Potency result in experiment [16] was “inactive”.

For `Nc1nc(=S)c2[nH]cnc2[nH]1`, the Potency was 11.9 µM (active) and 4.86 µM (active) in [18]; 5.96 µM (active) and 1.93 µM (active) and 2.37 µM (active) in experiment [2]; 23.9 µM (active) and 19.5 µM (active) in experiment [12]. The Potency result in experiment [19], in experiment [3], in experiment [17], in [6], in experiment [7] and in experiment [11] was “inactive” each time. Moreover, the Potency entry in experiment [13], in [14], in experiment [15] and in [16] was “inactive” each time.

Take `CCC(=O)/C=C/C1C(C)=CCCC1(C)C` (stereo not drawn): the Potency entry in experiment [1], in [3], in [17], in [5], in experiment [6] and in experiment [7] was “inactive” in each case. For the same compound, the Potency result in [8], in experiment [11], in experiment [13], in experiment [14] and in experiment [16] was “inactive” in each case. In addition, the Potency in experiment [15] is 49.1 µM (active) and inactive.

As for `CC(C)(C)NCC(O)c1cc(O)cc(O)c1` (stereo not drawn), the Potency entry in experiment [1], in experiment [3], in [5], in experiment [6], in [7] and in experiment [8] was “inactive” each time. The Potency result in experiment [11], in experiment [12], in experiment [13], in [14], in experiment [15] and in [16] was “inactive” throughout. Besides, the Potency in [17] is 0.596 µM (active).

For the compound `O=C(Nc1ccccc1SSc1ccccc1NC(=O)c1ccccc1)c1ccccc1`, the Potency in experiment [2] was 21.8 µM (active) and 30.6 µM (active); in [3] it was 30.8 µM (active) and 48.6 µM (active); in experiment [4], 27.4 µM (active) and 27.3 µM (active); in [5], 15.6 µM (active) and 21.9 µM (active); in experiment [6], 18 µM (active); in [9], 24.5 µM (active) and 43.3 µM (active). Besides, the Potency result in experiment [11] was “inactive and 49 µM (active)”. In addition, the Potency entry in experiment [17], in experiment [13] and in [14] was “inactive” throughout. In addition, in [10] (at 92.4 µM (top of the series)), the activity change, positive = activation is -71.7% (inactive) and -62.7% (inactive).

With `Nc1cc(Cl)c(-c2cc(Cl)c(N)cc2Cl)cc1Cl`, the Potency in [2] was 13.7 µM (active) and 27.3 µM (active); in experiment [8] it was 101 µM (active) and 113 µM (active); in experiment [9], 54.4 µM (active) and 61.1 µM (active); in experiment [16], 24.5 µM (active). Also, the Potency entry in [19], in experiment [17], in [13], in experiment [14] and in [15] was “inactive” throughout. Besides, in experiment [10] (at 92.4 µM (top of the series)), the activity change, positive = activation was -76.8% (inactive) and -62.3% (inactive).
